Assay outcomes: PubChem BioAssay, National Center for Advancing Translational Sciences (NCATS)
Only some compounds are listed: those with a hit (about 0.43% of all), similar ones and a draw of the others.
GAA glycogen = inhibitors or activators of human alpha-glucosidase glycogen cleavage; hit rate 0.38% among 300,000; Potency, µM (doses to about 76.4 µM), without a hit: at the highest dose activity change, negative = inhibition, usual class: inhibitors; recombinant GAA, glycogen substrate, Amplex Red glucose oxidase fluorescence; AID 2100;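 note: potency is the fitted concentration of half-maximal effect; 0% = full enzyme reaction and -100% = no-enzyme basal signal; the screen sought inhibitors and activators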
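Recombinant human enzyme (4 nM); glycogen substrate; 37 C, 40 min, pH 5.0. Readout: coupled glucose oxidase/Amplex Red fluorescence.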
N370S GC = inhibitors or activators of N370S glucocerebrosidase for Gaucher disease; P04062; N370S GC spleen homogenate, 4MU-glucoside fluorescence; Potency, µM (series often up to 59.4 µM), for the others: at the top dose activity change, negative = inhibition, actives largely listed as inhibitors; hit rate 0.092% among 330,000;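 note: potency is the fitted concentration of half-maximal effect; 0% = full enzyme activity and -100% = no enzyme basal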
aGal spleen mod = inhibits or activates alpha-galactosidase in human spleen homogenate; human spleen homogenate, 4MU-alpha-Gal fluorescence, 40 min; Potency, µM (doses to about 80 µM), inactives show at the highest dose activity change, negative = inhibition, hits mostly inhibitors; hit rate 0.008% among 240,000; AID 2107;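 note: potency is the fitted concentration of half-maximal effect; 0% = enzyme with vehicle and -100% = no enzyme basal signal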
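Inhibition or activation of alpha-galactosidase in human spleen homogenate is scored by 4-MU fluorescence after 40 min at 37C, pH 5.0, with 1 mM substrate. AC50s come from concentration-response fitted to the Hill equation.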
GAA spleen mod = inhibitors or activators of human alpha-glucosidase in spleen homogenate | P10253 | human spleen homogenate, 4-MU-alpha-glucoside fluorescence | Potency, µM (doses to about 79.9 µM), without a hit: top-dose activity change, negative = inhibition, usual class: inhibitors | AID 2112 | hit rate 0.006% among 240,000;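 note: potency is the fitted concentration of half-maximal effect; 0% = enzyme with vehicle and -100% = no enzyme basal signal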
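Human spleen homogenate (1 ug) with 4-methylumbelliferyl-alpha-D-glucopyranoside (1 mM final) in 50 mM citrate/phosphate pH 5.0, 0.01% Tween-20; 40 min at 37 C. Stopped at pH 10; 4-MU fluorescence Ex 365/Em 440 nm; AC50 by Hill fit.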
GAA inhib = blocks human lysosomal alpha-glucosidase. AID 1466. hit rate 0.005% among 200,000. P10253. Potency, µM (top dose mostly 76.9 µM), for inactives: at the highest dose activity change, negative = inhibition, hits mostly inhibitors. purified human GAA, 4-MU-alpha-glucoside fluorescence;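 note: potency is the fitted concentration of half-maximal effect; plate controls were uninhibited enzyme wells for no effect and no-enzyme background for full effect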
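AC50 values come from Hill fits of compound titrations (up to 77 uM) against 4 nM human enzyme. Substrate 4-methylumbelliferyl-alpha-D-pyranoside at 400 uM, pH 5.0 citrate buffer, 20 min room temperature; fluorescence Ex 365/Em 440 after alkaline stop.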
GLA inh pH 4.5 = inhibitors of human alpha-galactosidase A at pH 4.5 | purified enzyme, 4-MU-alpha-Gal fluorescence, pH 4.5 | AID 1467 | 230,000 tested, under 10 active | activity change, negative = inhibition, % at 105 µM | P06280;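 note: 0% = full activity with enzyme and -100% = basal without enzyme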
Target sequence (P06280 whole entry, looked up): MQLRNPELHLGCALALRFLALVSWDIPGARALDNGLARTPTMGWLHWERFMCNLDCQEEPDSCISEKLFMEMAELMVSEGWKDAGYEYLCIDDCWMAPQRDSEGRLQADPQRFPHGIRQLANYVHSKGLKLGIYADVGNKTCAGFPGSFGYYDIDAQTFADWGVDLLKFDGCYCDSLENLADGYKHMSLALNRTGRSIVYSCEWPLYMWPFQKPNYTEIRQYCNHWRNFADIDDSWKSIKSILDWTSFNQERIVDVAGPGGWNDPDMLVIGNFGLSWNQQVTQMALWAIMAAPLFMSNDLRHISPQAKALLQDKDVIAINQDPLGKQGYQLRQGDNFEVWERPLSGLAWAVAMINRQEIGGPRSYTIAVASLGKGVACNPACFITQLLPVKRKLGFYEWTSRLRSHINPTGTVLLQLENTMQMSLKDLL
The depositor's hits bear a star; ? = inconclusive; · = not tested or not shown; ! = not confirmed by another sample; [ ] = dose if it differs, or a comment. Calls come from the whole dose curve; as a rule, active = well fitted curve in the direction sought with a large enough effect; inconclusive = small, poorly fitted or top-dose-only effect, or another doubt; inactive = no such curve, though single readings can be large; an effect the other way counts as inactive or inconclusive.

SMILES	GAA glycogen	N370S GC	aGal spleen mod	GAA spleen mod	GAA inhib	GLA inh pH 4.5
Cc1ccccc1/C=N/Nc1nc2ccccc2[nH]1	?	-14%	-7%	-7%	-8%	0
O=C(COC(=O)Cn1cnc2ccccc21)NCCCc1ccccc1	25%	-4%	-7%	1%	11%	7
COc1cc(NC(=S)NC(C)=O)ccc1NC(=O)C(C)C	3%	4%	-1%	-2%	-1%	0
CN(CCCC(=O)O)S(=O)(=O)c1ccc2c(c1)C(=O)c1cc(S(=O)(=O)N(C)CCCC(=O)O)ccc1-2	25µM*	-5%	·	·	·	·
Clc1ccc2nc(-c3ccccc3)c(CN3CCOCC3)n2c1	7%	18µM*	-2%	5%	5%	1
COc1ccccc1N1CCN(CCCCN2C(=O)c3ccccc3C2=O)CC1	·	5%	10µM*!	3%	·	1
CCC(=O)N1CCc2cc(S(=O)(=O)NC(C(=O)NC3CCCc4ccccc43)C(C)C)ccc21 (configuration not stated)	-4%	-10%	14%	2%	-4%	5
COCCCNC(=S)Nc1ccc(C)cc1	0%	3%	10%	5%	·	-10
CCC(C)(C)n1nnnc1C(c1ccc2ncccc2c1)N1CCN(c2nc3ccccc3s2)CC1 (configuration not stated)	-1%	-1%	-9%	-12%	?	-13
CCCN(CCC)CCCNC(=O)c1cn(CC)c2ccc(S(=O)(=O)N3CCOCC3)cc2c1=O	6%[76.3 µM]	-6%	·	·	·	·
Cc1cc(C)c(S(=O)(=O)/N=C2\C=CC(=O)C(Cl)=C2)c(C)c1	12µM*	-1%	-3%	-2%	?	0
Cc1ccc2c(cnn2C(=O)CCC(=O)NCc2cccc(Cl)c2)c1	·	-12%	·	·	·	·
Clc1ccc(-c2nc3ncccn3c2Nc2ccc3c(c2)OCCO3)cc1	?	8%	-18%	2%	-3%	5
COc1ccc(-c2cc(-c3cc(OC)ccc3O)[nH]n2)cc1	20µM*	-4%	4%	3%	0%	1
O=C(c1cccs1)N1CCC(c2nc3c(nnn3Cc3ccccc3)c(=O)[nH]2)CC1	3%	-10%	4%	-7%	2%	4
O=C(O)c1cc(S(=O)(=O)Nc2cccc(Oc3ccccc3)c2)ccc1Br	6%	?	·	·	·	·
O=C(CN1CCN(c2ccc(O)cc2)CC1)NC(=O)NCc1ccco1	3.2µM*	-4%	4%	8%	5%	7
COc1cc(CNc2ccc3[nH]c(=O)[nH]c3c2)cc(Br)c1OCC(=O)NC(C)(C)C	14µM*	·	-1%	-5%	-15%	-3
COc1ccc(-n2c(=O)c3c4c(sc3n(Cc3cccc(F)c3)c2=O)CN(C(C)=O)CC4)c(OC)c1	-1%	-19%	4%	7%	7%	-2
